Experimental data: PubChem BioAssay
Several values for one entry are separate records, joined by “and”; a condition that tells them apart may be missing. Equal values may be shown once. Activity calls are given as the source filed them.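 Rule for the calls, unless noted: active = z-score of at least 1.8 in each of two replicates, scored against plate mean and spread of sample wells; inactive = the rest.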

Target: Mitogen-activated protein kinase 7 (Homo sapiens) (UniProt Q13164)
Experiment: ERK5 transactivation activators in reporter cells, primary screen, cell-based, HTS (AID 1508626;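 active = luciferase signal above three times the same-plate solvent-only control wells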;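 note: luciferase driven by Gal4-ERK5 fusion binding five Gal4 sites before minimal TATA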)
Conditions: HeLa Gal4-ERK5 transactivation, 18 h, at 5 µM, active compounds read high

Chain of Mitogen-activated protein kinase 7 (Homo sapiens) (Q13164 whole entry, looked up, the tested form may be a part): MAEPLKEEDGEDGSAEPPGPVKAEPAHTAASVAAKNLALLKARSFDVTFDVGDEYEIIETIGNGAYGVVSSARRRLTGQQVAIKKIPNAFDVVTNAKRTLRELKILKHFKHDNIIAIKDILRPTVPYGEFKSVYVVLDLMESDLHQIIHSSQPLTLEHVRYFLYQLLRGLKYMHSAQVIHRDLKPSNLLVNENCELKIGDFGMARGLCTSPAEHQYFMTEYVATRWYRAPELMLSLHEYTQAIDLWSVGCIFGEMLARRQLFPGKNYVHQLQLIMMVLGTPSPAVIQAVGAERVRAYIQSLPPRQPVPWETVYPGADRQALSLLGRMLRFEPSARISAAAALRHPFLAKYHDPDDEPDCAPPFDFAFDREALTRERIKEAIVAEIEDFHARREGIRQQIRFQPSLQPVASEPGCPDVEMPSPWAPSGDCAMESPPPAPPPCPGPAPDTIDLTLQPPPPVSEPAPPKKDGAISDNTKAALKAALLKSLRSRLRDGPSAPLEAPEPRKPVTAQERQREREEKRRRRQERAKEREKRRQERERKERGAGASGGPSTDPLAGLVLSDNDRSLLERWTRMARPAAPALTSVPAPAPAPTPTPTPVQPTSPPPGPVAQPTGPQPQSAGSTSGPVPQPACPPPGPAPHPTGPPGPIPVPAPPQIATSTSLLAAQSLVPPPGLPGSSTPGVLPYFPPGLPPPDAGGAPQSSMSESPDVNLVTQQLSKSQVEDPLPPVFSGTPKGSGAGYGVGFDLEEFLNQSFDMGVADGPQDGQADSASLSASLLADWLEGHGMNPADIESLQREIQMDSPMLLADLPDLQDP

Q: With `COC(=O)[C@H](c1ccccc1Cl)N1CCc2sccc2C1` as the compound, how does the luciferase signal read?
A: Its luciferase signal is 20 AU (inactive).

Q: For `CC(C)NCC(O)COc1cccc2ccccc12` (stereo not drawn), which luciferase signal is on record?
A: The luciferase signal was 48 AU (inactive).

Q: With `CS(=O)(=O)c1ccc(C2=C(c3ccccc3)C(=O)OC2)cc1` as the compound, how does the luciferase signal read?
A: The luciferase signal was 192 AU (inactive).

Q: Which luciferase signal does the source give for `Cc1occc(=O)c1O` here?
A: Its luciferase signal is 52 AU (inactive).

Q: Which luciferase signal does the source give for `CN(C)c1nc(N(C)C)nc(N(C)C)n1` here?
A: Its luciferase signal is 40 AU (inactive).

Q: For `COc1ccc(-c2cc(=O)c3c(OC)c(OC)c(OC)c(OC)c3o2)cc1OC`, which luciferase signal is on record?
A: Its luciferase signal is 48 AU (inactive).

Q: For `C[N+]1(C)CCCC(OC(=O)C(O)(c2ccccc2)c2ccccc2)C1` (stereo not drawn), which luciferase signal is on record?
A: Its luciferase signal is 36 AU (inactive).

Q: Which luciferase signal does the source give for `CC1=C(/C=C/C(C)=C/C=C/C(C)=C\C(=O)O)C(C)(C)CCC1` here?
A: Its luciferase signal is 48 AU (inactive).

Q: Which luciferase signal does the source give for `CCc1ccc(CCOc2ccc(CC3SC(=O)NC3=O)cc2)nc1` (stereo not drawn) here?
A: Its luciferase signal is 48 AU (inactive).

Q: Which luciferase signal does the source give for `COc1ccc(C[C@H](N)C(=O)N[C@H]2[C@@H](O)[C@H](n3cnc4c(N(C)C)ncnc43)O[C@@H]2CO)cc1` here?
A: The luciferase signal was 244 AU (inactive).

Q: With `CC(C(=O)O)c1ccc(-c2ccccc2)c(F)c1` (stereo not drawn) as the compound, how does the luciferase signal read?
A: Its luciferase signal is 40 AU (inactive).

Q: With `CC[C@H]1OC(=O)[C@H](C)[C@@H](O[C@H]2C[C@@](C)(OC)[C@@H](O)[C@H](C)O2)[C@H](C)[C@@H](O[C@@H]2O[C@H](C)C[C@H](N(C)C)[C@H]2O)[C@](C)(OC)C[C@@H](C)C(=O)[C@H](C)[C@@H](O)[C@]1(C)O` as the compound, how does the luciferase signal read?
A: The luciferase signal was 44 AU (inactive).

Q: For `C[C@H]1COc2c(N3CCN(C)CC3)c(F)cc3c(=O)c(C(=O)O)cn1c23`, which luciferase signal is on record?
A: The luciferase signal was 296 AU (inactive).

Q: With `CC(C)NCC(O)COc1ccc(CC(N)=O)cc1` (stereo not drawn) as the compound, how does the luciferase signal read?
A: Its luciferase signal is 52 AU (inactive).

Q: For `O=c1ccc2ccc(O)c(O)c2o1`, which luciferase signal is on record?
A: Its luciferase signal is 64 AU (inactive).

Q: Which luciferase signal does the source give for `Cc1cccc(C)c1NC(=O)C1CCCCN1C` (stereo not drawn) here?
A: Its luciferase signal is 68 AU (inactive).

Q: With `CCCCC(=O)N(Cc1ccc(-c2ccccc2-c2nn[nH]n2)cc1)[C@H](C(=O)O)C(C)C` as the compound, how does the luciferase signal read?
A: The luciferase signal was 56 AU (inactive).

Q: For `Nc1ncnc2c1ncn2[C@@H]1O[C@H](CO)[C@@H](O)[C@@H]1O`, which luciferase signal is on record?
A: Its luciferase signal is 160 AU (inactive).

Test system: not listed separately
Experiment: viability rescue of complex I mutant cybrids, primary screen, cell-based, galactose medium, ATP luminescence (AID 1645843);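 note: positive z means more ATP and so rescue of galactose-driven cybrid death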
Conditions: complex I mutant cybrid cells, 72 h, active compounds read high

Q: With `COc1ccc(/C=C/C(=O)Nc2ccccc2C(=O)O)cc1OC` as the compound, how does the z-score read?
A: Its z-score is 1.34 (inactive) and 0.925 (inactive) and 0.79 (inactive).

Q: Which z-score does the source give for `COC(=O)[C@H](c1ccccc1Cl)N1CCc2sccc2C1` here?
A: The z-score was -0.555 (inactive) and -0.06 (inactive).

Q: For `O=[N+]([O-])c1cccc2cn[nH]c12`, which z-score is on record?
A: Its z-score is 0.295 (inactive) and 0.3 (inactive) and -0.14 (inactive).

Q: Which z-score does the source give for `CS(=O)(=O)c1ccc(C2=C(c3ccccc3)C(=O)OC2)cc1` here?
A: Its z-score is 0.26 (inactive) and 0.525 (inactive).

Q: For `Cc1occc(=O)c1O`, which z-score is on record?
A: The z-score was 0.51 (inactive).

Q: For `CN(C)c1nc(N(C)C)nc(N(C)C)n1`, which z-score is on record?
A: The z-score was 0.975 (inactive) and 0.76 (inactive) and 0.825 (inactive).

Q: With `COc1ccc(-c2cc(=O)c3c(OC)c(OC)c(OC)c(OC)c3o2)cc1OC` as the compound, how does the z-score read?
A: The z-score was 0.845 (inactive).

Q: Which z-score does the source give for `C[N+]1(C)CCCC(OC(=O)C(O)(c2ccccc2)c2ccccc2)C1` (stereo not drawn) here?
A: Its z-score is 0.49 (inactive).

Q: Which z-score does the source give for `CC1=C(/C=C/C(C)=C/C=C/C(C)=C\C(=O)O)C(C)(C)CCC1` here?
A: Its z-score is 1.53 (inactive) and -0.905 (inactive).

Q: With `CCc1ccc(CCOc2ccc(CC3SC(=O)NC3=O)cc2)nc1` (stereo not drawn) as the compound, how does the z-score read?
A: Its z-score is 0.365 (inactive) and 1.53 (inactive).

Q: With `COc1ccc(C[C@H](N)C(=O)N[C@H]2[C@@H](O)[C@H](n3cnc4c(N(C)C)ncnc43)O[C@@H]2CO)cc1` as the compound, how does the z-score read?
A: The z-score was -2.25 (inactive).

Q: For `CC[C@H]1OC(=O)[C@H](C)[C@@H](O[C@H]2C[C@@](C)(OC)[C@@H](O)[C@H](C)O2)[C@H](C)[C@@H](O[C@@H]2O[C@H](C)C[C@H](N(C)C)[C@H]2O)[C@](C)(OC)C[C@@H](C)C(=O)[C@H](C)[C@@H](O)[C@]1(C)O`, which z-score is on record?
A: Its z-score is -0.33 (inactive).

Q: Which z-score does the source give for `C[C@H]1COc2c(N3CCN(C)CC3)c(F)cc3c(=O)c(C(=O)O)cn1c23` here?
A: Its z-score is -0.45 (inactive).

Q: Which z-score does the source give for `O=c1ccc2ccc(O)c(O)c2o1` here?
A: Its z-score is -0.93 (inactive).

Q: With `Cc1cccc(C)c1NC(=O)C1CCCCN1C` (stereo not drawn) as the compound, how does the z-score read?
A: The z-score was 0.56 (inactive).

Q: With `Nc1ncnc2c1ncn2[C@@H]1O[C@H](CO)[C@@H](O)[C@@H]1O` as the compound, how does the z-score read?
A: The z-score was -1.35 (inactive) and 1.67 (inactive).

Test system: F380Y
Experiment: modulators of BK channel variants, profiling panel, selectivity assay, cell-based, U2OS BacMam, thallium flux, beta subunits (AID 1259406;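 active = thallium flux through the channel raised or lowered by more than 3 SD from vehicle-only wells, actives on both sides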;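 note: initial slope of Thallos dye fluorescence rise after thallium is added; log ratio against the mean of 0.3% DMSO vehicle wells on the same plate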)
Conditions: at 30 µM

Q: Which log fold change Tl+ flux does the source give for `CNCCC(Oc1ccc(C(F)(F)F)cc1)c1ccccc1` (stereo not drawn) here?
A: Its log fold change Tl+ flux is 0.129 (active).

Q: With `COc1ccc(/C=C/C(=O)Nc2ccccc2C(=O)O)cc1OC` as the compound, how does the log fold change Tl+ flux read?
A: The log fold change Tl+ flux was -0.0454 (inactive).

Q: With `COC(=O)[C@H](c1ccccc1Cl)N1CCc2sccc2C1` as the compound, how does the log fold change Tl+ flux read?
A: Its log fold change Tl+ flux is -0.0366 (inactive).

Q: Which log fold change Tl+ flux does the source give for `CC(C)NCC(O)COc1cccc2ccccc12` (stereo not drawn) here?
A: The log fold change Tl+ flux was 0.0569 (inactive).

Q: Which log fold change Tl+ flux does the source give for `O=[N+]([O-])c1cccc2cn[nH]c12` here?
A: Its log fold change Tl+ flux is 0.0311 (inactive).

Q: For `CS(=O)(=O)c1ccc(C2=C(c3ccccc3)C(=O)OC2)cc1`, which log fold change Tl+ flux is on record?
A: The log fold change Tl+ flux was 0.0227 (inactive).

Q: Which log fold change Tl+ flux does the source give for `Cc1occc(=O)c1O` here?
A: Its log fold change Tl+ flux is 0.00693 (inactive).

Q: For `CN(C)c1nc(N(C)C)nc(N(C)C)n1`, which log fold change Tl+ flux is on record?
A: The log fold change Tl+ flux was 0.0102 (inactive).

Q: For `COc1ccc(-c2cc(=O)c3c(OC)c(OC)c(OC)c(OC)c3o2)cc1OC`, which log fold change Tl+ flux is on record?
A: Its log fold change Tl+ flux is 0.00321 (inactive).

Q: For `C[N+]1(C)CCCC(OC(=O)C(O)(c2ccccc2)c2ccccc2)C1` (stereo not drawn), which log fold change Tl+ flux is on record?
A: The log fold change Tl+ flux was 0.00904 (inactive).

Q: With `CC1=C(/C=C/C(C)=C/C=C/C(C)=C\C(=O)O)C(C)(C)CCC1` as the compound, how does the log fold change Tl+ flux read?
A: Its log fold change Tl+ flux is -0.00963 (inactive).

Q: With `CCc1ccc(CCOc2ccc(CC3SC(=O)NC3=O)cc2)nc1` (stereo not drawn) as the compound, how does the log fold change Tl+ flux read?
A: The log fold change Tl+ flux was 0.00439 (inactive).

Q: For `CC(C(=O)O)c1ccc(-c2ccccc2)c(F)c1` (stereo not drawn), which log fold change Tl+ flux is on record?
A: Its log fold change Tl+ flux is 0.0247 (inactive).

Q: With `CC[C@H]1OC(=O)[C@H](C)[C@@H](O[C@H]2C[C@@](C)(OC)[C@@H](O)[C@H](C)O2)[C@H](C)[C@@H](O[C@@H]2O[C@H](C)C[C@H](N(C)C)[C@H]2O)[C@](C)(OC)C[C@@H](C)C(=O)[C@H](C)[C@@H](O)[C@]1(C)O` as the compound, how does the log fold change Tl+ flux read?
A: The log fold change Tl+ flux was 0.0307 (inactive).

Q: Which log fold change Tl+ flux does the source give for `C[C@H]1COc2c(N3CCN(C)CC3)c(F)cc3c(=O)c(C(=O)O)cn1c23` here?
A: Its log fold change Tl+ flux is -0.012 (inactive).

Q: With `CC(C)NCC(O)COc1ccc(CC(N)=O)cc1` (stereo not drawn) as the compound, how does the log fold change Tl+ flux read?
A: The log fold change Tl+ flux was -0.0247 (inactive).

Q: With `Cc1cccc(C)c1NC(=O)C1CCCCN1C` (stereo not drawn) as the compound, how does the log fold change Tl+ flux read?
A: The log fold change Tl+ flux was 0.0251 (inactive).

Q: Which log fold change Tl+ flux does the source give for `CCCCC(=O)N(Cc1ccc(-c2ccccc2-c2nn[nH]n2)cc1)[C@H](C(=O)O)C(C)C` here?
A: Its log fold change Tl+ flux is 0.0751 (inactive).

Q: For `Nc1ncnc2c1ncn2[C@@H]1O[C@H](CO)[C@@H](O)[C@@H]1O`, which log fold change Tl+ flux is on record?
A: The log fold change Tl+ flux was -0.000678 (inactive).
